# Rows were chosen to be rich in hits. Some 4.6% of all compounds tested hit in one or more screens of this group.
# HSF-1 act: HSF-1 activators, primary screen, NIH3T3-HGL cells, MG132 stress, luminescence, single point | NIH3T3-HGL HSF-1 luciferase reporter, 8 h; 100% = twice DMSO control signal | activation, % at 9 µM | hit rate 1.7% among 300,000;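 active = mean replicate activation of at least 50% with a set share of replicates each reaching 50%; inconclusive = only one of those two conditions met; inactive = mean below 50% and too few replicates reaching it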
# GAA850 FXN act: FXN promoter activators, primary screen, cell-based, luciferase luminescence, HEK293 lucGAA850; activation, % at 6 µM; hit rate 0.56% among 360,000; HEK293 lucGAA850 FXN promoter luciferase reporter, 24 h; percent of 10 µM SAHA response; AID 540364, 2011;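 active = activation above the average of all compounds screened plus 3 SD, cutoff fixed separately per campaign, cut at about 7.5% in these data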
# AHR act: AHR activators, primary screen, cell-based, luminescence, luciferase reporter, human; activation, % at 5 µM; Aryl hydrocarbon receptor (Homo sapiens), P35869; AID 2796, 2010; AHR-responsive luciferase reporter cells; hit rate 2.5% among 320,000; in the data active = activation above about 47%
# HSF1 inh: HSF1 inhibitors in luciferase reporter cells, primary screen, cell-based, NIH3T3, luminescence | NIH3T3-HGL HSE-luciferase, MG132-induced, luminescence 8 h; hits give low values | activity change, negative = inhibition, % at 7.5 µM (by protocol) | hit rate 0.77% among 300,000 | AID 2098, 2009;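 active = more than half of replicate wells show activity change below -50%, luminescence cut by over half; inconclusive = some wells, but at most half, below -50%; inactive = no replicate well below -50%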;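 note: luciferase reports HSF-1 transcriptional activity via heat shock element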
# Numbers stand for hits; – = inactive; ? = inconclusive; · = no result shown.
SMILES,HSF-1 act,GAA850 FXN act,AHR act,HSF1 inh
O=C(CSc1ccc(-c2nc3ccccc3[nH]2)cn1)Nc1ccc2c(c1)OCCO2,–,–,–,–
COC(=O)c1ccc(-n2c(C)cc(C(=O)CSc3ccc(NC(C)=O)cc3)c2C)cc1,–,–,–,–
CC(C)Nc1ncnc2c1cnn2-c1ccccc1,–,–,–,–
O=C(CSC(=S)N1CCSCC1)c1ccccc1,60.2,–,·,–
Cc1nc2ccccc2c(=O)n1NC(=O)CCC(=O)O,·,–,–,·
COc1nc(NCCc2ccc(OC)c(OC)c2)nc(Nc2ccccc2)n1,–,–,48,–
Cc1cc(=O)oc2cc(OCc3ccccc3)ccc12,58,–,–,–
CCC(C)NC(=O)CCSCCC(=O)NC(C)CC (centres undefined),–,–,–,–
CCN1C(=O)N[C@@H](CCc2ccccc2)C(C(C)=O)=C1C,–,–,–,–
O=C(CCC(=O)c1ccc(F)cc1)Nc1cc(Cl)cc(Cl)c1,57.8,–,–,–
Cc1ccccc1Cn1cc(S(=O)(=O)c2ccc(C(C)C)cc2)c(=O)c2cc3c(cc21)OCO3,78,–,–,–
CC(C)c1ccc2[nH]c(O)c(N=NC(=S)NCCc3ccccc3)c2c1,–,–,–,–
O=C(Nc1ccc2c(c1)OCO2)c1ccc(NC2CC2)c([N+](=O)[O-])c1,–,–,52,–
N#Cc1c(-c2cccs2)nc(SCc2ccc(Cl)cc2)[nH]c1=O,–,–,·,–
COc1cc(C(=O)NCC(c2cccs2)N2CCc3ccccc32)cc(OC)c1OC (centres undefined),–,–,48,–
COC(=O)C1=C(C)N(Cc2ccco2)C(=O)N[C@@H]1c1ccc(Br)cc1,–,–,–,–
COc1ccc(NC(=O)NC(C)c2ccncc2)cc1OC (centres undefined),–,–,–,–
O=C(c1ccccc1)c1cccc(NC(=O)c2ccco2)c1,–,–,–,–
Cc1cccn2c(=O)c(C=O)c(N3CCN(C)CC3)nc12,–,–,–,–
c1csc(-c2nn3c(C4COc5ccccc5O4)nnc3s2)c1 (centres undefined),·,–,62,·
C=CCc1c(C)nc(C)nc1N/N=C/c1ccccc1O,–,–,–,–
CC(NC(=O)NC(=O)c1ccc(F)cc1)C1CC1 (centres undefined),·,–,–,·
NC(=O)c1ccc(Cn2c(C(=O)c3cc(Cl)c(N)c(Cl)c3)c3ccccc3[n+]2[O-])cc1,·,–,78,·
Cc1ccc(-c2cc3nc(C)cc(C)n3n2)cc1,–,–,62,–
COc1ccc2[nH]c3c(N4CCN(Cc5ccc6c(c5)OCO6)CC4)ncnc3c2c1,–,–,–,–
SMILES,HSF-1 act,GAA850 FXN act,AHR act,HSF1 inh
Cc1ccc(S(=O)Cc2ccc(C(=O)N3CCN(C(=O)c4ccco4)CC3)o2)cc1 (centres undefined),–,–,–,–
N#Cc1ccccc1OCCN1C(=O)c2ccccc2C1=O,–,–,–,–
Cc1ccc(O)c(NC(=O)c2cc(C)no2)c1,99.8,–,–,–
Cc1ccc(-n2nnnc2SCC(N)=O)c(C)c1,–,–,–,–
CCOc1cc(/C=N/Nc2nnc(C)n2N)ccc1O,58,–,–,–
COc1ccccc1N1Cc2ccc(OC)c(OC)c2C1=O,–,–,–,–
O=C(CSc1nc2ccccc2s1)NC(=O)NCc1ccco1,–,–,–,–
CCCCSCCCNC(=O)c1ccc2c(c1)N(CC)C(=O)c1ccccc1S2=O (centres undefined),–,–,–,–
Cc1nc2ccccc2cc1C(=O)Nc1ccccc1Cl,–,–,–,–
Fc1ccc(-c2nc3ccccc3[nH]2)cc1,–,–,–,–
O=S(=O)(c1ccc(Cl)cc1)c1snnc1-c1ccccc1,66,–,–,–
Cc1c(O)nc(SC2CC(=O)N(c3cc(Cl)cc(Cl)c3)C2=O)[nH]c1=O (centres undefined),–,–,–,–
Nc1[nH]c(=O)[nH]c(=O)c1N=Cc1ccccc1,·,–,·,·
Cc1ccc2cccc(OCc3ccc(Br)cc3)c2n1,–,–,73,–
CC(CCc1ccccc1)NC(=O)c1cccc([N+](=O)[O-])c1 (centres undefined),–,–,–,-52.5
Oc1ccc(/C=C/c2ccnc3ccccc23)cc1,69.1,–,–,–
OC(COc1c(F)cc(Br)cc1F)CN1CCOCC1 (centres undefined),–,–,–,–
COc1ccc(-n2c(C)c(C)c3c(N)ncnc32)cc1,–,–,–,-57.3
Cc1cc(C)n2nc(-c3ccc(F)cc3)cc2n1,·,–,·,·
